PubChem BioAssay (NCI)
This is part of a sample that, as a whole, favours compounds with a hit. Of some 83,000 tested, about 20% had one in any assay.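 Cell lines were cultured in 96-well plates, exposed to a single compound concentration, and assessed for percent growth 48 hours later.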 A number with no mark means an inactive call. The source made the active and inactive calls. The calls were made as follows: active = growth percent below 10; inactive = the rest.

What was measured:
Experiment in all cases: NCI-60 one-dose screen, 48 h (100 = growth as untreated, 0 = no growth, -100 = all killed)
Settings in all cases: 10 µM unless noted
[1] = tested on: NCI-H23 lung
[2] = tested on: NCI-H226 lung
[3] = tested on: NCI-H322M lung
[4] = tested on: HOP-62 NSCLC
[5] = tested on: NCI-H460 lung
[6] = tested on: NCI-H522 lung
[7] = tested on: A549/ATCC NSCLC
[8] = tested on: 786-0 renal
[9] = tested on: MALME-3M melanoma
[10] = tested on: MDA-MB-231 breast
[11] = tested on: RXF 393 renal
[12] = tested on: SF-268 CNS
[13] = tested on: SF-295 CNS
[14] = tested on: SF-539 CNS
[15] = tested on: UACC-257 melanoma
[16] = tested on: M14 melanoma
[17] = tested on: HCT-15 colon
[18] = tested on: DU-145 prostate
[19] = tested on: COLO 205 colon
[20] = tested on: K-562 leukemia

SMILES	growth [1]	growth [2]	growth [3] [%]	growth [4]	growth [5]	growth [6]	growth [7]	growth [8]	growth [9]	growth [10]	growth [11]	growth [12] [%]	growth [13]	growth [14]	growth [15]	growth [16]	growth [17]	growth [18]	growth [19]	growth [20]
Cn1cc(-c2csc(-c3c[nH]c4ncccc34)n2)c2cc(Br)cnc21	31.6%	49%	59.9	-19.7% (active)	7.22% (active)	-2.08% (active)	5.11% (active)	20%	32.8%	-1.21% (active)	26.1%	64.8	-1.78% (active)	70.1%	57.1%	35.2%	66.8%			
O=C(CCc1nnc2sc(Cc3ccccc3Cl)nn12)c1nc2ccccc2[nH]1	90.4%	89.3%	85.2	92.1%	99.5%	96.6%	100%	85.8%	112%	76.5%	90.9%	84.9	103%	107%	102%	99.2%	92.3%			
O=C1Cc2cc(CCN3CCN(CCOCCO)CC3)c(Cl)cc2N1Cc1ccc(-c2ccccc2-c2nn[nH]n2)cc1	85.8%	81.8%	108	91.6%	90%	79.4%	87.1%	86.8%	91.8%	92.1%	113%	117	93.5%		81.4%	92.6%	86.6%	117%		
COc1ccc(-n2nc3c(c2-c2ccc(OC)c(OC)c2)-c2oncc2CC3)cc1	93.3%	106%	97.7	94.1%	90.3%	18.1%	82.5%	78%	100%	80%	83.8%	84	84%	114%	110%	93.6%	55.9%			
Cn1cc(-c2csc(-c3c[nH]c4ncccc34)n2)c2cc(F)cnc21	74%	73.5%	70.7	79.5%	61.3%	86.8%	85.3%	90.5%	95.5%	57%	59.8%	91.7	74.3%	90.9%	96.2%		61.3%			
O=C1CN(CO)C(=O)CN1CO	103%	113%	100	106%	104%	98.9%	103%	105%	103%	108%		105	101%	115%	99.8%	104%	106%	114%		
Cc1nn(-c2ccccc2)c2nc3c(nc12)C(=O)CCC3	80.4%	107%	93.1	92.9%	104%	74%	92.9%	88.5%	98%	108%	116%	103			99.8%	106%	88.5%	104%		
O=[N+]([O-])c1ccc2c(c1)S(=O)c1cc([N+](=O)[O-])ccc1N2	103%	91.9%	117	67.3%	96.4%	97%		108%	113%	96.3%	104%	104	106%	98.3%	96.6%	91.7%	99%	116%	108%	115%
CN1CCN(Cc2ccc(NC(=O)c3[nH]ncc3Nc3ccnc4ccnn34)cc2)CC1	62.3%	65.7%	79.6	93.5%	63.7%	55.7%	81.3%		58.9%	99.9%	51.5%	63.7	88.7%	40.9%	77.9%	57.1%	98%	47.4%	39.5%	34.9%
O=C(Nc1ccc(Cl)cc1)Nc1ccc(Oc2nncc3ccccc23)cc1	0.498% (active)	-54.5% (active)	60.9	12.9%	21.5%	-46.3% (active)	40%		0.777% (active)	-25.2% (active)	-91.2% (active)	12.6	40.7%	-76.5% (active)	34.4%	7.3% (active)	2.76% (active)	11.2%	11.9%	5.58% (active)
Cn1cc(-c2csc(-c3cn(C)c4ncccc34)n2)c2cccnc21	92.1%	107%	106	123%	98.4%	87.1%	89.7%	83.1%	106%	93.7%	98.4%	106	98.3%	99%	99.8%	96%	90.6%			
Cn1cc(-c2nc(-c3c[nH]c4ncccc34)cs2)c2cccnc21	63.1%	70%	64.3	68.2%	46.6%	46.5%	69.6%	60.6%	84.8%	47.6%	54.6%	91.5	71.1%	69.1%	105%	42.5%	43.6%			
COc1cc2c(c(OC)c1OC)-c1ccc(NN(C(=O)c3ccccc3)C(=O)c3ccccc3)c(=O)cc1[C@@H](NC(C)=O)CC2 (tested in a mixture with another compound)	26.9%	73.3%	17.8	46%	17.9%	-8.35% (active)	56.6%	31.4%	39.4%	51.2%	38.5%	48.9	-30.7% (active)	15.4%	58.4%	4.01% (active)	48.8%	3.42% (active)		
O=C(NN(C(=O)c1ccccc1)c1cccs1)c1ccccc1	103%	99.8%	94	97%	116%	91.3%		100%	97.3%	93.4%	115%	112	116%	110%	139%	101%	101%	123%	106%	109%
Cc1c(C(N)=O)sc2c1C(=O)N(Cc1ccccc1)C1=NN=C(c3ccc(Cl)cc3)CN12	58.9%	73.9%	38.1	66.3%	28%	67.1%	46%	43%	58.9%	37.3%	51.3%	38.6	29.1%	53.2%	59.8%	41.5%	22.6%	46.1%		
CN(CC(=O)N(Cc1ccc(C2CCCCC2)cc1)c1ccc(C(=O)O)cc1)S(=O)(=O)c1c(F)c(F)c(F)c(F)c1F	-19.9% (active)	97.4%	86.4	60.6%	96%	44.7%	100%		62%	-28.7% (active)	-87.3% (active)	67.5	108%	99.2%	31.6%	19.9%	-46.1% (active)	-18% (active)	12.9%	1.31% (active)
O=C(/C=C/c1ccccc1)CC(c1ccccc1)N1CCOCC1 (centres undefined)	96.6%	99.5%	121	102%	106%		63%	4.06% (active)	138%	60.3%	102%	97.3	98.7%	69.3%	98.8%	-35% (active)	61.5%	91.3%	76.3%	49.9%
c1ccc(-n2nnnc2-c2cccc3ccccc23)cc1	52.1%	79.3%	30.2	25.9%	9.98% (active)		34.5%	24.7%	34.8%	25.4%	-5.16% (active)	43.4	1.28% (active)	-18.8% (active)	57.5%	8.41% (active)	18.7%	7.52% (active)	-17.8% (active)	13%

SMILES	growth [1]	growth [2]	growth [3] [%]	growth [4]	growth [5]	growth [6]	growth [7]	growth [8]	growth [9]	growth [10]	growth [11]	growth [12] [%]	growth [13]	growth [14]	growth [15]	growth [16]	growth [17]	growth [18]	growth [19]	growth [20]
CC(C)C/C(=N\NC(=O)c1ccncc1)c1cc(Cl)ccc1O	23.1%	50.5%	13.1	30.6%	8.41% (active)		20.8%	-1.16% (active)	21.7%	36.3%	40.2%	24.9	19.2%	12%	6.11% (active)	2.19% (active)	23%	23.5%	13.9%	9.61% (active)
CO[C@H]1/C=C/O[C@@]2(C)Oc3c(C)c(O)c4c(O)c(c(/C=N/N5C(C)CN(Cc6ccccc6)CC5C)c(O)c4c3C2=O)NC(=O)/C(C)=C\C=C\[C@H](C)[C@H](O)[C@@H](C)[C@@H](O)[C@@H](C)[C@H](OC(C)=O)[C@@H]1C (some centres undefined)	14.7%	68.1%	121	89.1%	54.9%	-12.5% (active)		68.7%	108%	102%		92.6	41.1%	85.8%	117%		57.5%	81.6%	80.1%	203%
COc1ccc(C(=O)COc2cccc(/C=C3\Oc4ccc5ccccc5c4C3=O)c2)cc1	10.3%	71.7%	106	89.8%	100%	-0.888% (active)		100%	17.2%	79.3%		83.7	119%	-50% (active)	95.7%	49.2%	43.7%		77.3%	81.4%
CN1CCCC1c1cccnc1 (centres undefined)	2.54% (active)	96.4%	105	113%	98.6%	17.3%		108%	128%	97.3%		111	124%	85.2%		119%	100%	110%	105%	106%
O=C(O)C(=O)O	15.2%	96.6%	95.2	108%	111%	33.1%		96.9%	108%	102%		108	110%	94.8%		109%	95%	99.6%	108%	116%
Cc1cccc(Cl)c1NC(=O)c1ccc2nc(NC(=O)NC3CC(C)(C)NC(C)(C)C3)sc2c1	91%	103%	81.8	68.3%	101%	88.6%		84.6%	82.2%	54%	35.8%	70.4	79.7%	41.8%		93.6%	103%	103%	15.3%	9.24% (active)
CCC1=C(c2ccc(OC)cc2)C(C)Oc2cc(OC(C)=O)ccc21 (centres undefined)	82%	83.1%	116	99.7%	93%	78.8%		101%	98%	90.4%	85.3%	86.9	99.4%	84.3%		83.4%	85.5%	102%		50.2%
CCC(CCC(C)C1CCC2C3CC=C4CC(O)CCC4(C)C3CCC12C)C(C)C (centres undefined) (tested in a mixture with another compound)	112%	101%	145	114%	96.6%	116%		96%	138%	115%		79.9	76.9%	80.3%		92.2%	95.6%	115%	107%	82%
COc1cccc(CCC2C(=O)CCCC2=O)c1	103%	111%	102	106%	117%		108%	108%	115%	114%	134%	98.1	118%	98.8%	108%	113%	108%	105%	99.5%	109%
CCOC(=O)c1ccccc1OC(=O)NNc1ccccc1	100%	88.8%	58	70.6%	30.5%		74.1%	44.6%	82.1%	81.3%	124%	65.6	49.1%	10.7%	85.8%	57.3%	46%	82%	76.2%	5.06% (active)
CC(=O)Nc1ccc2c(c1)Cc1c(F)c(F)c(F)c(F)c1-2	25.2%	76.5%	81.9	107%	65.8%	23.2%		75.3%	113%	75.1%		91.9	90.5%	87.7%		114%	83.4%	96.4%	105%	104%
CCCCC(C#N)C(N)=O (centres undefined)	105%	102%	110	99%	111%	96.7%		96.4%	107%	104%	121%	114		96.9%			105%	104%	124%	
CC(=O)NCCSC(=O)C(=O)SCCNC(C)=O	109%	103%	144	107%	114%	125%		95.5%	138%	107%		109	102%	97.5%		106%	119%	116%	122%	95.6%
C/C(=N\N1CC(=O)NC1=O)c1ccc([N+](=O)[O-])o1	101%	106%	121	120%	94.6%		97.3%	103%	114%	106%	128%	84.7	104%	108%	81.9%	103%	115%	98.8%	108%	90.6%
CN(C)CCCN1c2nc3ccccc3cc2Sc2cc3ccccc3nc21	-34.2% (active)	40.1%	18	32%	-89.1% (active)	-67.7% (active)		-86.3% (active)	-75.9% (active)	-82.8% (active)		27.2	-74.7% (active)	-94.6% (active)	-69.5% (active)	-70.6% (active)	2.14% (active)		-89.2% (active)	4.31% (active)
COc1c(O)cc2oc3cc(O)c(CC=C(C)C)c(O)c3c(=O)c2c1C/C=C(\C)CCC=C(C)C	33.5%	105%	90.1	41.2%	33.6%		45.1%	30.2%	127%	5.81% (active)	-22.5% (active)	64.7	87.2%	93.2%	103%	52%	73%	81.1%	81.7%	27.2%
CCS(=O)(=O)OCCCl	22.4%	98.4%	103	108%	107%	14.3%		96.5%	113%	118%		107	97.2%	94.9%	72.1%	116%	92.9%	116%	102%	122%
